We go through 37 molecules from PubChem BioAssay (NCATS).

Results filed as inconclusive are left out. A number with no mark means an inactive call. Activity calls are given as the source filed them. Calls follow the shape of the dose curve; as a rule, active = well fitted curve in the direction sought with a large enough effect; inconclusive = small, poorly fitted or top-dose-only effect, or another doubt; inactive = no such curve, though single readings can be large; an effect the other way counts as inactive or inconclusive.

In experiment [1] the target is Rap guanine nucleotide exchange factor 3 (Homo sapiens) (UniProt O95398). The experiment in a line: Confirmatory qHTS for agonist of cAMP-regulated guanine nucleotide exchange factor 3 (EPAC1) (AID 1645881).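 Also: EPAC1 catalysed release of BODIPY-GDP from Rap1B seen as fluorescence loss; 100% = effect of cAMP agonist control; nearly all actives have a fitted effect of over 75% in size.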
Chain of Rap guanine nucleotide exchange factor 3 (Homo sapiens) (O95398 whole entry, looked up): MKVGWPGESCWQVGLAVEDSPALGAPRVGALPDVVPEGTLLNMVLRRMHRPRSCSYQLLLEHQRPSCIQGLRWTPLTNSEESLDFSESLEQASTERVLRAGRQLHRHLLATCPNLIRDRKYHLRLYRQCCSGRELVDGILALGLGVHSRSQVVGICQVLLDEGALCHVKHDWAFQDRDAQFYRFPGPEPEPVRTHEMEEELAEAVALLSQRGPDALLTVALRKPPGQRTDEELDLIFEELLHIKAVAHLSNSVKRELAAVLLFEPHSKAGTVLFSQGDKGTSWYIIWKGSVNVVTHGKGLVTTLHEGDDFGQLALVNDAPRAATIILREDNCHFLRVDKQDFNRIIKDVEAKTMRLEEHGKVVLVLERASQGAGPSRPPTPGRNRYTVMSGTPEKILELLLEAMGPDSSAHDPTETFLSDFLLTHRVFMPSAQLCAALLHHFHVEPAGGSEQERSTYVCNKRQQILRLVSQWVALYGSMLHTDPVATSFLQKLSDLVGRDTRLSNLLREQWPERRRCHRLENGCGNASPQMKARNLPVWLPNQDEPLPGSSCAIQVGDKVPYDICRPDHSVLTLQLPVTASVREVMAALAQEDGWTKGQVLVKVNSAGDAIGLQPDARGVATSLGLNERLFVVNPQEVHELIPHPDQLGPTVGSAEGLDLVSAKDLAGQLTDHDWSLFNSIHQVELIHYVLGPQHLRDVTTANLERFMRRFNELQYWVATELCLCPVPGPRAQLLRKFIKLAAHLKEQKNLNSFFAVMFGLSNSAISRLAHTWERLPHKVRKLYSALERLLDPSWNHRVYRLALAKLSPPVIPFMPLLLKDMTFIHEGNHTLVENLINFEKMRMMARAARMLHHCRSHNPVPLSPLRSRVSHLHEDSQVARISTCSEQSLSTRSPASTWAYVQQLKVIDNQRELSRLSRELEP
Experiment [2] has as its target Rap guanine nucleotide exchange factor 4 (Homo sapiens) (UniProt Q8WZA2). The experiment in a line: Confirmatory qHTS for agonist of cAMP-regulated guanine nucleotide exchange factor 4 (EPAC2) (AID 1645884).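 Also: nucleotide exchange releases bodipy-GDP from Rap1 and this lowers its fluorescence; % is scaled to controls: 0 for no effect and ±100 for the full control effect; nearly all actives have a fitted effect of over 65% in size.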
For experiment [3] the target is unchanged. The experiment in a line: Confirmatory qHTS for antagonist of cAMP-regulated guanine nucleotide exchange factor 4 (EPAC2) (AID 1645885). Also: nearly all actives have a fitted effect of over 25% in size. Also: potency is read from the fitted curve at half-maximal effect.

Chain of Rap guanine nucleotide exchange factor 4 (Homo sapiens) (Q8WZA2 whole entry, looked up): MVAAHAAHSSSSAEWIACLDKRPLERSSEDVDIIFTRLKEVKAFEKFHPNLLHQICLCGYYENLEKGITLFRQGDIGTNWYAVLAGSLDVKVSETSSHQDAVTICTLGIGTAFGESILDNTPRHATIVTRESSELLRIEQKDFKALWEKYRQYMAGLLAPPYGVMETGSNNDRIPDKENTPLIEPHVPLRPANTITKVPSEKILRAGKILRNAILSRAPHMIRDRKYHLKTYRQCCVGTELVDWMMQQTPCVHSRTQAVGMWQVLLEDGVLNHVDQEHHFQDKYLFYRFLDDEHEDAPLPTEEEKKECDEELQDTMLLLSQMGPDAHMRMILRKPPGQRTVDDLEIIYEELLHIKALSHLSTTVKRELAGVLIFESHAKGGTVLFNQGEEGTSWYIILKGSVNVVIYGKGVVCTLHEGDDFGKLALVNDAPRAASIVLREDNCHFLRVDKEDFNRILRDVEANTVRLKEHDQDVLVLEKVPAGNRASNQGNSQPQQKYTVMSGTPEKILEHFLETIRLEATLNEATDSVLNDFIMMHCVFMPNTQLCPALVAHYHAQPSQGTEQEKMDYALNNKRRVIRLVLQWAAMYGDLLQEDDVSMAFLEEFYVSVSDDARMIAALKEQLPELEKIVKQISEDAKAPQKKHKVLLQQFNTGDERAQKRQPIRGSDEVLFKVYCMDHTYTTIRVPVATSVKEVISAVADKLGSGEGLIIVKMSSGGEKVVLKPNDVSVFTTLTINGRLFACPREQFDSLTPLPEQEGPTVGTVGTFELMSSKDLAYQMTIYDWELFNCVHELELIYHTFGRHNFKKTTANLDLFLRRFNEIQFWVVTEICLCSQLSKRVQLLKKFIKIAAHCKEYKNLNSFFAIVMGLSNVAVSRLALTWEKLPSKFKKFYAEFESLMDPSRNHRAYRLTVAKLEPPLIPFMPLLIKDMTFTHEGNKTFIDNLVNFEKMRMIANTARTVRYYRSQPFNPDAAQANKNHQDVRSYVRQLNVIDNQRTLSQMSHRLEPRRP

For `COc1cc(CNc2ccc(O)cc2)cc(Br)c1OCc1ccccc1F`, the Potency entry in experiment [1] and in experiment [3] was “inactive” throughout. Further, the activation in experiment [2] was 0.373% [at 17.1 µM, percent relative to cAMP agonist control].

`Cc1ccc(-c2cc(C(=O)Nc3ccncc3)c3ccccc3n2)cc1`: the Potency result in experiment [1] and in experiment [2] was “inactive” in each case.

Regarding `Cc1oc2ccc(O)c(CN3CCCCC3)c2c1C(=O)Nc1cccc(C(F)(F)F)c1`, the Potency entry in experiment [1] and in experiment [2] was “inactive” in each case.

For `Cn1cc([C@]2(O)C(=O)Nc3ccc(Br)cc32)c2ccccc21`, the Potency result in experiment [1] and in experiment [2] was “inactive” throughout.

Take `Cc1ccc(Nc2nc3nonc3[nH]c2=O)cc1Cl`: the Potency entry in experiment [1] and in experiment [2] was “inactive” in each case.

Turning to `CCCCNC(=O)C[C@@H]1C[C@@]2(C(=O)OC)CCCCC=C2N(Cc2cccc3ccccc23)C1=O`, the Potency result in experiment [1] and in experiment [2] was “inactive” in each case.

Turning to `CN(c1ccccc1)c1nc(N)c([N+](=O)[O-])c(N2CCCCC2)n1`, the Potency entry in experiment [1] and in experiment [2] was “inactive” each time.

In the case of `CCCCC[C@H](C)N1C[C@@H](COCc2ccccc2)Oc2cc(N3CCC[C@H]3C(N)=O)ccc2S1(=O)=O`, the Potency entry in experiment [1] and in experiment [2] was “inactive” throughout.

With `Cc1ccccc1NS(=O)(=O)c1ccc2c3c(cccc13)C(=O)N2C`, the Potency result in experiment [1] and in experiment [2] was “inactive” throughout.

As to `CC(C)C[C@H]1COCCS(=O)(=O)N1Cc1cccc(C(F)(F)F)c1`, the Potency entry in experiment [1], in experiment [2] and in experiment [3] was “inactive” in each case.

As for `CN(C)c1ccc(C(=O)Nc2sc(Nc3ccccc3)nc2C(N)=O)cc1`, the Potency result in experiment [1], in experiment [2] and in experiment [3] was “inactive” in each case.

For `O=C(CCN1C(=O)/C(=C/c2ccc3c(c2)OCO3)SC1=S)Nc1ccc(C(=O)O)cc1`, the Potency entry in experiment [1] and in experiment [2] was “inactive” throughout.

On to `O=C1CCCC2=C1CC(C(=O)OCc1ccccc1)C(=O)N2Cc1ccccc1` (stereo not drawn), for which the Potency entry in experiment [1] and in experiment [3] was “inactive” each time. The activation in experiment [2] is 0% [at 17.1 µM, percent relative to cAMP agonist control].

Consider `Oc1ccc(N=Cc2ccc(OCc3ccccc3)cc2)cc1`, for which the Potency result in experiment [1] and in experiment [3] was “inactive” in each case. The activation in experiment [2] was 11.9% [at 17.1 µM, percent relative to cAMP agonist control].

On to `Cc1cccc(NC(=O)CSCC(=O)Nc2cccc(S(=O)(=O)N3CCCCCC3)c2)c1`, for which the Potency entry in experiment [1] and in experiment [3] was “inactive” throughout. In experiment [2], the activation is 8.94% [at 17.1 µM, percent relative to cAMP agonist control].

For `FC(F)(F)c1ccc(CSc2nccn2-c2ccccc2)cc1`, the Potency entry in experiment [1] was “inactive”.

For the molecule `CCOc1cc(/C=N/Nc2ccc(C(=O)O)cc2)ccc1OC(=O)c1ccccc1C`, the Potency result in experiment [1] and in experiment [2] was “inactive” throughout.

As for `CC[N+](C)(C)c1ccc(/C=C/c2ccnc3ccccc23)cc1`, the Potency entry in experiment [1] and in experiment [2] was “inactive” throughout.

In the case of `CCc1cc(-c2n[nH]c(C)c2-c2ccccc2Cl)c(O)cc1OC`, the Potency result in experiment [1], in experiment [2] and in experiment [3] was “inactive” each time.

For the molecule `COC(=O)c1ccc2c(=O)n(CCCCCC(=O)N3CCN(c4cc(C)ccc4C)CC3)c(=O)[nH]c2c1`, the Potency entry in experiment [1], in experiment [2] and in experiment [3] was “inactive” in each case.

Regarding `CCCCC[C@H]1CN(Cc2ccccc2)C(=O)[C@@H]1CC(=O)NCc1ccc(OC)cc1`, the Potency result in experiment [1] and in experiment [2] was “inactive” throughout. For the same molecule, the Potency in experiment [3] is 44.1 µM (active).

With `COC(=O)c1ccc(CSc2nc3scc(-c4cccs4)c3c(=O)[nH]2)o1`, the Potency entry in experiment [1], in experiment [2] and in experiment [3] was “inactive” each time.

On to `Cc1ccccc1CN1C(=O)C(C)Sc2ccc(-c3ccco3)cc21` (stereo not drawn), for which the Potency result in experiment [1], in experiment [2] and in experiment [3] was “inactive” each time.

As to `O=C(Nc1cccc(NC(=O)c2cccs2)c1)c1ccc(Br)o1`, the Potency result in experiment [1], in experiment [2] and in experiment [3] was “inactive” throughout.

Regarding `Cc1nc2c(OCc3ccc(OC(F)F)cc3)cccn2c1N(C)C(=O)CCC1CCCC1`, the Potency entry in experiment [1] and in experiment [2] was “inactive” throughout. In experiment [3], the Potency is 26.9 µM (active).

In the case of `CCN(CC)c1ccccc1/C=C/[n+]1ccc(CCCCI)c2ccccc21`, the Potency entry in experiment [1] and in experiment [2] was “inactive” each time. For the same molecule, in experiment [3], the Potency was 49.4 µM (active).

Consider `COC(=O)[C@H](Cc1ccccc1)NC(=O)c1ccc2ccccc2n1`, for which the Potency result in experiment [1] and in experiment [3] was “inactive” each time. In experiment [2], the activation is 3.75% [at 17.1 µM, percent relative to cAMP agonist control].

`Cc1cc(C)cc(OCC(=O)OCC(=O)NC2CCCCCCC2)c1`: the Potency result in experiment [1], in experiment [2] and in experiment [3] was “inactive” each time.

`CC(C)Oc1cc(F)ccc1-c1cc(C(=O)Nc2ccc(C(C)C)cc2)[nH]n1`: the Potency result in experiment [1], in experiment [2] and in experiment [3] was “inactive” throughout.

Consider `COc1ccc(C(=O)CC2(O)C(=O)N(Cc3cccc(C(F)(F)F)c3)c3ccccc32)cc1` (stereo not drawn), for which the Potency entry in experiment [1], in experiment [2] and in experiment [3] was “inactive” in each case.

On to `Cc1ccc(C)n1-c1nn(S(=O)(=O)c2ccccc2)c2cccc(F)c12`, for which the Potency result in experiment [1] and in experiment [2] was “inactive” in each case. Besides, the Potency in experiment [3] was 13.5 µM (active).

Consider `Cc1ccc(C(C[N+](=O)[O-])c2c(-c3ccccc3O)[nH][nH]c2=O)cc1` (stereo not drawn), for which the Potency result in experiment [1] is “inactive”. Moreover, the activation in experiment [2] was 3.05% [at 17.1 µM, percent relative to cAMP agonist control]. In experiment [3], the Potency was 3.38 µM (active).

For `Cc1cccc(N(C)S(=O)(=O)c2c[nH]c3ccc([N+](=O)[O-])cc23)c1`, the Potency entry in experiment [1], in experiment [2] and in experiment [3] was “inactive” each time.

Regarding `COc1ccc(OCCC(=O)OCC(=O)Nc2ccc(S(=O)(=O)N3CCOCC3)cc2)cc1`, the Potency result in experiment [1] and in experiment [3] was “inactive” in each case. For the same molecule, in experiment [2], the activation was 0% [at 17.1 µM, percent relative to cAMP agonist control].

Consider `COc1ccc2ccc(C(C)(C(C)=O)C(=O)OC(C)C)cc2c1` (stereo not drawn), for which the Potency entry in experiment [1] and in experiment [3] was “inactive” each time. For the same molecule, the activation in experiment [2] was 5.56% [at 17.1 µM, percent relative to cAMP agonist control].

With `COc1ccc(S(=O)(=O)N2CCCCC2)cc1NC(=O)c1c(F)cccc1Cl`, the Potency entry in experiment [1], in experiment [2] and in experiment [3] was “inactive” in each case.

In the case of `O=C(COc1ccc(Cl)cc1)NC1=NN(c2ccccc2)C(=O)C1`, the Potency entry in experiment [1], in experiment [2] and in experiment [3] was “inactive” in each case.
